Source: PubChem BioAssay AID1159580 (chemical genetic matrix, 2015)
Out of some 5,500 compounds screened, about 2,000 (36%) were called active. Inconclusive results (about 18%) are left out. Rule as the data show it: active = normalized growth mostly below about 0.91 (no sharp cut-off); inconclusive = no clear call, values can overlap the other calls; inactive = mostly above about 0.92. This is one part of the list.

Experiment: chemical genetic growth profiling, strain panel (AID 1159580);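 also: tested at 20 µM; growth read once vehicle control cultures reached saturation at 30 °C; 1 = growth at the plate median or of vehicle wells; lower values mean less growth of the strain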
Conditions: growth OD

Measured: normalized growth

CCOC(=O)NNc1nncc2ccccc12
inactive: S. cerevisiae deletion strains, locus YJR066W, strain TOR1, stronger effect = lower value 0.978 | S. cerevisiae deletion strains, locus YJR075W, strain HOC1, stronger effect = lower value 0.997 | S. cerevisiae deletion strains, locus YKL009W, strain mrt4, stronger effect = lower value 0.986 | S. cerevisiae deletion strains, locus YKL068W, stronger effect = lower value 0.984 | S. cerevisiae deletion strains, locus YKL085W, strain MDH1 (second series), stronger effect = lower value 0.992 | S. cerevisiae deletion strains, locus YKL085W, strain MDH1, stronger effect = lower value 0.992 | S. cerevisiae deletion strains, locus YKL160W, strain elf1, stronger effect = lower value 1.02 | S. cerevisiae deletion strains, locus YKL190W, strain CNB1, stronger effect = lower value 0.998 | S. cerevisiae deletion strains, locus YKR001C, strain vps1, stronger effect = lower value 0.983 | S. cerevisiae deletion strains, locus YKR026C, strain gcn3, stronger effect = lower value 1.02 | S. cerevisiae deletion strains, locus YKR091W, strain srl3, stronger effect = lower value 1 | S. cerevisiae deletion strains, locus YLL001W, strain dnm1, stronger effect = lower value 0.986 | S. cerevisiae deletion strains, locus YLL026W, stronger effect = lower value 1 | S. cerevisiae deletion strains, locus YLL041C, strain sdh2, stronger effect = lower value 1.01 | S. cerevisiae deletion strains, locus YLR027C, strain aat2, stronger effect = lower value 1 | S. cerevisiae deletion strains, locus YLR039C, strain RIC1, stronger effect = lower value 1.03 | S. cerevisiae deletion strains, locus YLR058C, strain SHM2, stronger effect = lower value 0.992 | S. cerevisiae deletion strains, locus YLR102C, strain apc9, stronger effect = lower value 0.979 | S. cerevisiae deletion strains, locus YLR113W, strain HOG1, stronger effect = lower value 0.967 | S. cerevisiae deletion strains, locus YLR221C, strain rsa3, stronger effect = lower value 0.976 | S. cerevisiae deletion strains, locus YLR258W, strain gsy2, stronger effect = lower value 1.04 | S. cerevisiae deletion strains, locus YLR262C, strain YPT6 (second series), stronger effect = lower value 1.01 | S. cerevisiae deletion strains, locus YLR262C, strain YPT6, stronger effect = lower value 1.02 | S. cerevisiae deletion strains, locus YLR268W, strain sec22, stronger effect = lower value 0.968 | S. cerevisiae deletion strains, locus YLR320W, strain mms22, stronger effect = lower value 0.92 | S. cerevisiae deletion strains, locus YLR330W, strain CHS5, stronger effect = lower value 0.992 | S. cerevisiae deletion strains, locus YLR342W, strain FKS1 (second series), stronger effect = lower value 0.973 | S. cerevisiae deletion strains, locus YLR342W, strain FKS1, stronger effect = lower value 1.03 | S. cerevisiae deletion strains, locus YLR357W, strain rsc2, stronger effect = lower value 1.06 | S. cerevisiae deletion strains, locus YLR370C, strain arc18, stronger effect = lower value 1.02 | S. cerevisiae deletion strains, locus YLR371W, strain rom2, stronger effect = lower value 0.977 | S. cerevisiae deletion strains, locus YLR384C, strain iki3, stronger effect = lower value 0.989 | S. cerevisiae deletion strains, locus YLR418C, strain cdc73, stronger effect = lower value 0.957 | S. cerevisiae deletion strains, locus YML016C, strain PPZ1, stronger effect = lower value 0.991 | S. cerevisiae deletion strains, locus YML032C, strain rad52, stronger effect = lower value 0.97 | S. cerevisiae deletion strains, locus YML120C, strain ndi1, stronger effect = lower value 0.992 | S. cerevisiae deletion strains, locus YML124C, strain tub3, stronger effect = lower value 0.983 | S. cerevisiae deletion strains, locus YMR058W, strain fet3, stronger effect = lower value 1.01 | S. cerevisiae deletion strains, locus YMR078C, strain ctf18, stronger effect = lower value 0.983 | S. cerevisiae deletion strains, locus YMR125W, strain sto1, stronger effect = lower value 1.03 | S. cerevisiae deletion strains, locus YMR129W, stronger effect = lower value 0.988 | S. cerevisiae deletion strains, locus YMR205C, strain PFK2, stronger effect = lower value 0.993 | S. cerevisiae deletion strains, locus YMR223W, strain ubp8, stronger effect = lower value 0.972 | S. cerevisiae deletion strains, locus YMR231W, strain pep5, stronger effect = lower value 0.997 | S. cerevisiae deletion strains, locus YMR307W, strain GAS1, stronger effect = lower value 0.972 | S. cerevisiae deletion strains, locus YNL067W, strain RPL9B, stronger effect = lower value 1.01 | S. cerevisiae deletion strains, locus YNL071W, strain lat1, stronger effect = lower value 1.01 | S. cerevisiae deletion strains, locus YNL128W, strain TEP1, stronger effect = lower value 0.967 | S. cerevisiae deletion strains, locus YNL183C, strain NPR1, stronger effect = lower value 0.934 | S. cerevisiae deletion strains, locus YNL209W, strain ssb2, stronger effect = lower value 1.01 | S. cerevisiae deletion strains, locus YNL233W, strain BNI4, stronger effect = lower value 0.998 | S. cerevisiae deletion strains, locus YNL248C, strain rpa49, stronger effect = lower value 1.06 | S. cerevisiae deletion strains, locus YNL250W, strain rad50, stronger effect = lower value 0.995 | S. cerevisiae deletion strains, locus YNL271C, strain bni1, stronger effect = lower value 0.973 | S. cerevisiae deletion strains, locus YNL298W, strain CLA4, stronger effect = lower value 0.985 | S. cerevisiae deletion strains, locus YNL307C, strain MCK1, stronger effect = lower value 0.977 | S. cerevisiae deletion strains, locus YNL322C, strain KRE1 (second series), stronger effect = lower value 1.05 | S. cerevisiae deletion strains, locus YNL322C, strain KRE1, stronger effect = lower value 0.998 | S. cerevisiae deletion strains, locus YNR049C, strain mso1, stronger effect = lower value 1 | S. cerevisiae deletion strains, locus YNR052C, strain pop2, stronger effect = lower value 0.966 | S. cerevisiae deletion strains, locus YOL006C, strain TOP1, stronger effect = lower value 1.02 | S. cerevisiae deletion strains, locus YOL012C, strain htz1 1.25 | S. cerevisiae deletion strains, locus YOL147C, strain pex11, stronger effect = lower value 0.98 | S. cerevisiae deletion strains, locus YOR001W, strain rrp6, stronger effect = lower value 0.97 | S. cerevisiae deletion strains, locus YOR061W, strain CKA2, stronger effect = lower value 0.986 | S. cerevisiae deletion strains, locus YOR069W, strain VPS5, stronger effect = lower value 0.986 | S. cerevisiae deletion strains, locus YOR070C, strain gyp1, stronger effect = lower value 1.01 | S. cerevisiae deletion strains, locus YOR080W, strain dia2, stronger effect = lower value 1.02 | S. cerevisiae deletion strains, locus YOR083W, strain WHI5, stronger effect = lower value 0.99 | S. cerevisiae deletion strains, locus YOR106W, strain vam3, stronger effect = lower value 1.05 | S. cerevisiae deletion strains, locus YOR136W, strain idh2, stronger effect = lower value 0.981 | S. cerevisiae deletion strains, locus YOR144C, strain elg1, stronger effect = lower value 0.983 | S. cerevisiae deletion strains, locus YOR184W, strain ser1, stronger effect = lower value 0.98 | S. cerevisiae deletion strains, locus YOR231W, strain MKK1, stronger effect = lower value 0.952 | S. cerevisiae deletion strains, locus YOR265W, strain rbl2, stronger effect = lower value 0.992 | S. cerevisiae deletion strains, locus YOR270C, strain vph1, stronger effect = lower value 1.06 | S. cerevisiae deletion strains, locus YOR290C, strain snf2, stronger effect = lower value 1.05 | S. cerevisiae deletion strains, locus YOR316C, strain cot1, stronger effect = lower value 0.976 | S. cerevisiae deletion strains, locus YPL051W, strain arl3, stronger effect = lower value 1.02 | S. cerevisiae deletion strains, locus YPL055C, strain LGE1, stronger effect = lower value 1.04 | S. cerevisiae deletion strains, locus YPL078C, strain atp4, stronger effect = lower value 1.07 | S. cerevisiae deletion strains, locus YPL106C, strain sse1, stronger effect = lower value 1.04 | S. cerevisiae deletion strains, locus YPL240C, strain hsp82, stronger effect = lower value 1.01 | S. cerevisiae deletion strains, locus YPL241C, strain CIN2, stronger effect = lower value 0.993 | S. cerevisiae deletion strains, locus YPL256C, strain CLN2, stronger effect = lower value 0.955 | S. cerevisiae deletion strains, locus YPR119W, strain clb2, stronger effect = lower value 0.975 | S. cerevisiae deletion strains, locus YPR141C, strain kar3, stronger effect = lower value 0.973 | S. cerevisiae deletion strains, locus YPR163C, strain tif3, stronger effect = lower value 0.969 | S. cerevisiae deletion strains, locus YPR167C, strain met16, stronger effect = lower value 0.975 | S. cerevisiae deletion strains, strain wtn01, stronger effect = lower value 1.01 | S. cerevisiae strains, strain wild type, stronger effect = lower value 1
